Assay outcomes: PubChem, National Center for Advancing Translational Sciences (NCATS)
An excerpt weighted towards active compounds, which were near 14% of everything screened.
Pf growth 96h: P. falciparum growth inhibition at 96 hour, primary screen for plastid delayed-death inhibitors. Potency, µM (top dose mostly 28.7 µM), for inactives: at the top dose activity change, negative = inhibition, most hits filed as inhibitors. actives 6.9% (n = 320,000). AID 504834. P. falciparum luciferase reporter growth, 96 h; also: potency is read from the fitted curve at half-maximal effect
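96 h incubation, 37 C, 5% CO2, of luciferase-reporter P. falciparum-infected RBCs (2% hematocrit, 0.05% parasitemia final) with test compounds; endpoint luminescence.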
Pf growth 48h: P. falciparum growth inhibition at 48 hours (one generation). actives 5.9% (n = 310,000). Potency, µM (highest dose often 28.7 µM), without a hit: at the highest dose activity change, negative = inhibition, actives largely listed as inhibitors. P. falciparum luciferase growth in erythrocytes, 48 h; also: potency is read from the fitted curve at half-maximal effect
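Luminescence readout; reporter = integrated firefly luciferase in P. falciparum. RBC culture at 2% hematocrit, 0.1% parasitemia final, 37 C/5% CO2; decreased signal taken as growth inhibition.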
Giardia FBPA inh: inhibitors of Giardia lamblia fructose-1,6-bisphosphate aldolase; purified Giardia FBPA; A8B2U2; Potency, µM (titrated, usually from 59.6 µM), without a hit: at the highest dose activity, negative = inhibition, actives largely listed as inhibitors; actives 0.71% (n = 290,000); AID 2451; also: potency is read from the fitted curve at half-maximal effect; nearly all actives have a fitted effect of over 55% in size
Target sequence (A8B2U2 whole entry, looked up): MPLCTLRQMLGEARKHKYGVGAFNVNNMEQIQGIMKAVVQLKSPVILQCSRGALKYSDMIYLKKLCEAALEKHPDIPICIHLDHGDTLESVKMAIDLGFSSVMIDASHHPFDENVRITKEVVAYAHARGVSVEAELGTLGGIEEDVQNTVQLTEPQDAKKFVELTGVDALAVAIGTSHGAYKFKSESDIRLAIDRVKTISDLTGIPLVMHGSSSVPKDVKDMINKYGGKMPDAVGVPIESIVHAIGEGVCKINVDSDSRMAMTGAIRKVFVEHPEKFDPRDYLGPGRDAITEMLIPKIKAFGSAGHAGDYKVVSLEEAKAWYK
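40 nM FBPA preincubated 10 min at RT with compound (up to 57.5 uM final), then substrate plus GAPDH/TPI/NAD/arsenate coupling and diaphorase/resazurin added. Fluorescence read after 20 min at RT, 525/598 nm.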
Sm TGR block: blocks Schistosoma mansoni thioredoxin glutathione reductase; purified TGR, DTNB reduction, TNB absorbance 405 nm; Potency, µM (doses to about 114 µM), for the others: at the highest dose activity change, negative = inhibition, actives largely listed as inhibitors; actives 3% (n = 360,000); also: potency is read from the fitted curve at half-maximal effect; nearly all actives have a fitted effect of over 60% in size
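First, TGR (20 nM dispensed) and NADPH were mixed with compound. Second, a 15 min room-temperature incubation followed. Third, further NADPH and then DTNB were added to start the reaction. Finally, TNB absorbance was monitored kinetically.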
HCMV inh: inhibitors of human cytomegalovirus; actives 4.5% (n = 410,000); HFF cells, HCMV-luciferase reporter, 72 h; stronger effect = lower value; activity change, negative = inhibition, % at 57.5 µM; in the data active = activity change below about -60%; inconclusive = no clear call, values can overlap the other calls; inactive = above about -39%
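Cell-based, HFFs, 1000 cells/well, 16 h 37C; cpds in DMSO + HCMV-luc, MOI 1 PFU/cell; 72 h 37C; OneGlo luminescence after 5 min RT; norm. to buffer vs Salinomycin 10uM.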
Numbers without * were called inactive; ? = inconclusive; nt = no result given. Unless noted, calls follow the shape of the dose curve; as a rule, active = well fitted curve in the direction sought with a large enough effect; inconclusive = small, poorly fitted or top-dose-only effect, or another doubt; inactive = no such curve, though single readings can be large; an effect the other way counts as inactive or inconclusive. % is scaled to controls: 0 for no effect and ±100 for the full control effect.

SMILES	Pf growth 96h	Pf growth 48h	Giardia FBPA inh	Sm TGR block	HCMV inh
CCN1CCN(CCNC(=O)CCCn2nc(C)c3c(C)n(-c4ccc(C)cc4)nc3c2=O)CC1	?	-14.3%	nt	2.1%	-66.6*
Cc1ccc(/C=C2\CCCC3=C2NC(=S)NC3c2ccc(C)cc2)cc1 (centres undefined)	?	-8.3%	-0.3%	?	?
COc1ccc(-c2nn(-c3ccccc3)cc2C(=O)NCCCn2ccnc2)cc1	?	nt	12.0%	-20.7%	20.8
CCCCc1ccc(N/C(N)=N/c2nc(C)cc(C)n2)cc1	4.15µM*	?	-1.1%	2.4%	-97.1*
CC[n+]1c(C=C2C=C(C)OC(C)=C2)sc2ccccc21	?	?	-4.0%	1.9%	-97.9*
CCOc1ccc(NC(=O)CN2CCN(C3c4ccccc4-c4ccccc43)CC2)cc1	64.6%	13.1µM*	-26.8%	-6.6%	-6.0
COc1ccc(/C=C2/C(=O)NC(=O)N(Cc3ccco3)C2=O)cc1	0.0%	44.1%	-7.5%	nt	nt
CC1CCN(c2nc3ccc(C(=O)N4CCN(Cc5ccc6c(c5)OCO6)CC4)cc3s2)CC1	4.15µM*	nt	-3.2%	1.8%	?
Cc1cc(C)c2sc(N(CCN(C)C)C(=O)CCS(=O)(=O)c3ccccc3)nc2c1	?	?	?	-19.8%	?
COc1cc(C(=O)NCC(c2ccc3c(c2)OCO3)N2CCN(C)CC2)cc(OC)c1OC (centres undefined)	nt	nt	nt	5.1%	41.2
CC#CCCCC(=O)Nc1cccc(C(=O)O)c1	10.4µM*	142.6%	-0.2%	-34.5%	109.4
COc1ccc(CCN(C)C(=O)c2cc(=O)c3ccccc3o2)cc1OC	-3.3%	?	4.1%	-5.0%	-10.4
Cc1cc(Nc2cccc(C(=O)O)c2)n2ncnc2n1	-10.2%	23.4%	-15.6%	-2.5%	32.5
C/C=C\C(=O)Nc1cccc(C2=NOC3(C2)C[C@@H](C(N)=O)N(C(=O)COc2ccc(Cl)cc2)C3)c1 (some centres undefined)	?	?	2.6%	12.0%	5.0
CC(=O)OC[C@@]1(O)C[C@@]23CC[C@@H]4c5ccoc5CC[C@@]4(C)[C@@H]2CCC1C3	nt	nt	5.6%	nt	nt
O=C(c1cccn2c(=O)c3ccc(Cl)cc3nc12)N1CCN(Cc2ccc3c(c2)OCO3)CC1	7.38µM*	0.4%	-10.5%	-25.6%	19.0
N#CC1=C(N)SC(N)=C(C#N)C1c1ccc([N+](=O)[O-])cc1	?	?	?	?	-36.6
CC1CCN(S(=O)(=O)c2ccc(Oc3ccc([N+](=O)[O-])cc3)cc2)CC1	21.9%	2.5%	-1.6%	-19.3%	-77.0*
COc1cccc(-c2cc3c(Nc4cc(OC)c(OC)c(OC)c4)nccc3[nH]2)c1	nt	nt	nt	nt	-33.9
Cc1cc(C)cc(N/C(N)=N/c2nc(C)cc(C)n2)c1	4.15µM*	13.1µM*	1.4%	0.0%	38.3
Cn1c(=O)c2c(nc3n2CC(COc2ccccc2)O3)n(C)c1=O (centres undefined)	9.28µM*	0.0%	-1.9%	-0.6%	-1.6
COc1ccc(Cl)c(-c2cc(C(=O)Nc3ccc(C)c(NS(C)(=O)=O)c3)[nH]n2)c1	nt	nt	nt	nt	-39.9
Cc1cc(OC(C)C(=O)N2CCN(CCc3ccccn3)CC2)ccc1Cl (centres undefined)	nt	nt	nt	-3.3%	-9.2
CC(C)c1ccc(NC(=O)c2cccnc2)cc1	7.38µM*	125.4%	-11.5%	-20.2%	34.1
COc1ccccc1C1/C(=C(\O)c2ccc3c(c2)OCCO3)C(=O)C(=O)N1CCCn1ccnc1 (centres undefined)	7.0%	2.5%	-11.6%	-19.0%	-38.8
O=C(NCc1cccnc1)c1cn(-c2ccccc2)nc1-c1ccccc1	30.5%	53.2%	5.5%	0.1%	-1.2
O=C(c1ccccc1)N1c2nc(-c3ccco3)nn2C2(CCCCC2)[C@@H]2CCCC[C@@H]21	nt	nt	nt	?	24.3
Cc1cccc(OCCC(=O)Nc2ccc(C)c(S(=O)(=O)N3CCCCC3)c2)c1	?	-14.9%	-4.7%	-1.6%	-64.5*
Cc1cccc(-n2ncc3c2CCCC3NC(=O)Cn2cccn2)c1C (centres undefined)	-0.4%	-10.9%	nt	-5.6%	52.9
